Design in all cases: scale not given: direction of the effect not stated beside the values
For assay [1], the target named is Protein translocase subunit SecA (Escherichia coli (strain K12)) (UniProt P10408). The assay can be described thus: Assay to Identify E. coli SecA ATPase Inhibitors. The assay is classed as functional. Particulars: 30 µM.
The target of assay [2] is T1, Ubiquitin-activating enzyme e1, putative (Leishmania donovani (strain BPK282A1)) (UniProt E9BSI1).
T1 sequence (whole entry): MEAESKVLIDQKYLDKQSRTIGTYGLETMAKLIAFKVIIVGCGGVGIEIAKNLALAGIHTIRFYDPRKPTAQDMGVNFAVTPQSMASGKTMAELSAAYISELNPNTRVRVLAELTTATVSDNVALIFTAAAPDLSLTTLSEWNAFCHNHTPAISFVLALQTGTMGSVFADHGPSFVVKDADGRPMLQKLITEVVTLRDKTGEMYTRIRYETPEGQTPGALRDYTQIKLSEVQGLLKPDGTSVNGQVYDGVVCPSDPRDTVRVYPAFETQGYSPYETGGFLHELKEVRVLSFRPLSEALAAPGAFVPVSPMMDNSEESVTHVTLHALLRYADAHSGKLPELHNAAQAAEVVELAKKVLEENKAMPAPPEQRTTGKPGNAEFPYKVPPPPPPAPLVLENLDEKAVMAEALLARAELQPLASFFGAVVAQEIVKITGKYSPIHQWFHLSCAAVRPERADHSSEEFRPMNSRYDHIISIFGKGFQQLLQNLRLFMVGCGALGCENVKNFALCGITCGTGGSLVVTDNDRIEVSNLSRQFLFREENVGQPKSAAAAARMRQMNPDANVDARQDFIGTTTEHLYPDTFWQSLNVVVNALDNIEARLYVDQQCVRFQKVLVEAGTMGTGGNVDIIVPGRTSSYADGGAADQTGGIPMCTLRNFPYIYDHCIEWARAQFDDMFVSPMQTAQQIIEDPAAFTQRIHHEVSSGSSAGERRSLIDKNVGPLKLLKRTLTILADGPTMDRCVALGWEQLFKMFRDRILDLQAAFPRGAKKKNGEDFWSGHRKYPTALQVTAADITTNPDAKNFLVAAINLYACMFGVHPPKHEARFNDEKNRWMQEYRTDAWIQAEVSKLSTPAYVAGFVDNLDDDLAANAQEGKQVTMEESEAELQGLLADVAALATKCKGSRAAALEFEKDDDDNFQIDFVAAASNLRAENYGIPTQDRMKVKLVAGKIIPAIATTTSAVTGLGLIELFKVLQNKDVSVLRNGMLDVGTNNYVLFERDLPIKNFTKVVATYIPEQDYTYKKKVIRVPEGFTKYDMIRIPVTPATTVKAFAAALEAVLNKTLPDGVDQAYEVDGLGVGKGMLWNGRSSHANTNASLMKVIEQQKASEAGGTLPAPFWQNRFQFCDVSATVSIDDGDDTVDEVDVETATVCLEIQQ
The assay can be described thus: Leishmania donovani Ubiquitin Activating Enzyme (LdE1). The assay is classed as functional. Particulars: 30 µM.

Assay [3] concerns the target AMP-activated protein kinase, AMPK (Homo sapiens) (UniProt P54646+O43741+P54619+Q9UGJ0+Q9Y478+Q13131+Q9UGI9). The assay can be described thus: AMP-dependent Kinase enzyme assay. An in vitro enzyme assay that detects ADP turnover that is directly proportional to AMPK activity. This uses naive AMPK that is activated during the assay with MK-8722. The assay is classed as functional. Particulars: 30 µM.

Assay [4] has as its target Sialic acid-binding Ig-like lectin 9 (Homo sapiens) (UniProt Q9Y336). The assay can be described thus: Hs-Siglec9 ALPHAscreen SOP 20170721. Particulars: 10 µM. On the technique in general: Bead proximity is the source of the signal in Alpha formats.
Assay [5] deals with Trypanosoma cruzi. The assay can be described thus: Trypanosoma cruzi phosphomannomutase and mannose-1-phosphate guanylyltransferase assay. Particulars: 10 µM. The assay is classed as functional.
The target in assay [6] is T2, Arginase-2, mitochondrial (Homo sapiens) (UniProt P78540).
T2 sequence (whole entry): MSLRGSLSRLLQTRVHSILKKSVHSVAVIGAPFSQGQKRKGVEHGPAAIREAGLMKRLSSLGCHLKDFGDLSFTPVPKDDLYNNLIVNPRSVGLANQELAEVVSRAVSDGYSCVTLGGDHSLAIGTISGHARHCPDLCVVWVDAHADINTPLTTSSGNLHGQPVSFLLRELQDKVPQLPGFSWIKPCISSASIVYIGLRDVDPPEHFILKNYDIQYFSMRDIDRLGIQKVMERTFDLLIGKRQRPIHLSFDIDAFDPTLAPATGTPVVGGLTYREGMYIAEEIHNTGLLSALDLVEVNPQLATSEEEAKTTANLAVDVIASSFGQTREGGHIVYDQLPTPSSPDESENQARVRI
The assay can be described thus: in vitro enzyme assay to detect the production of urea directly proportional to the activity of Arginase II. Also: in the data most compounds retested in dose-response had high values. The format is functional. Particulars: 33.3 µM.

The target of assay [7] is T3, Proteasome subunit beta (Trypanosoma cruzi) (UniProt O96673).
T3 sequence (whole entry): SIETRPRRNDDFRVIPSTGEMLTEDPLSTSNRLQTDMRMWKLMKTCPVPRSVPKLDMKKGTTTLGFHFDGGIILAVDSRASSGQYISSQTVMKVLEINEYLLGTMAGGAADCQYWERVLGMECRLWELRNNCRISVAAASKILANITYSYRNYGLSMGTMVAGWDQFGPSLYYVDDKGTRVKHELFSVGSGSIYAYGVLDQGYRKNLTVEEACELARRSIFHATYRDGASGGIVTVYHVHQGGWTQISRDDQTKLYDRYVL
The assay can be described thus: Trypanosoma cruzi proteasome chymotrypsin-like activity (TcProtChymo) assay. Also: in the data most compounds retested in dose-response had high values. The format is functional. Particulars: 9.37 µM.

For assay [8], the species on record is Homo sapiens. The assay can be described thus: To identify inhibition of the IFN signalling (Jak-Stat) pathway via expression of an eGFP reporter gene under the control of an IFN-stimulated response element (ISRE) containing MxA promoter. Particulars: 30 µM. The format is functional. Background: In a reporter assay the amount or activity of a reporter protein is the signal.

For assay [9], the target named is T4, Tyrosyl-tRNA synthetase, putative (Trypanosoma cruzi (strain CL Brener)) (UniProt Q4DSP6).
T4 sequence (whole entry): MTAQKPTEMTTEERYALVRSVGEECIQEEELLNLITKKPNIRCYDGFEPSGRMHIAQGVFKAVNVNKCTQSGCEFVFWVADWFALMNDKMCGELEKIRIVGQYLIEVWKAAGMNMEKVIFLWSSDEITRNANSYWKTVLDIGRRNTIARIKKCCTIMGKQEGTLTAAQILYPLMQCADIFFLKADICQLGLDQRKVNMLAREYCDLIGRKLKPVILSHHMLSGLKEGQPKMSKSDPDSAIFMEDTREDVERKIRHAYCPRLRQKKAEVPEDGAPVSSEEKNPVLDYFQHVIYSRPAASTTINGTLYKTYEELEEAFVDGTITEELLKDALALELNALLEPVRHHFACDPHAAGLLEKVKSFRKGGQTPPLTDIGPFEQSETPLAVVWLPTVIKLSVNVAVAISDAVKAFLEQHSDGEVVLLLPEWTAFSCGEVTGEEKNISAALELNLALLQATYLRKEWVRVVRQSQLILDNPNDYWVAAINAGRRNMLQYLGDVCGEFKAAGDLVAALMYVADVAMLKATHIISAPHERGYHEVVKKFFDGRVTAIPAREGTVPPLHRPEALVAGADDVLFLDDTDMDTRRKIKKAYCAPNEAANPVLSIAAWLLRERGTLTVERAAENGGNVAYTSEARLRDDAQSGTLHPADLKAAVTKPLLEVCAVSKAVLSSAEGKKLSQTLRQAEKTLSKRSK
The assay can be described thus: Trypanosoma cruzi tyrosyl tRNA synthetase (TcYRS) _High Tyrosine SOP. Also: in the data most compounds retested in dose-response had high values. Particulars: 30 µM. The assay is classed as functional.

Assay [10] deals with T4, Tyrosyl-tRNA synthetase, putative (Trypanosoma cruzi (strain CL Brener)). The assay can be described thus: Trypanosoma cruzi tyrosyl tRNA synthetase (TcYRS) SOP. The format is functional. Particulars: 30 µM.
Assay [11] has as its target Chromo domain-containing protein 1 (Saccharomyces cerevisiae (strain ATCC 204508 / S288c) (Baker's yeast)) (UniProt P32657). The assay can be described thus: ScCHD-1 Enzyme Inhibition Assay. Also: in the data most compounds retested in dose-response had high values. Particulars: 30 µM. The assay is classed as functional.

For some assays here: Entries with a potency or affinity are not part of this list.

Chain of Protein translocase subunit SecA (Escherichia coli (strain K12)) (P10408 whole entry): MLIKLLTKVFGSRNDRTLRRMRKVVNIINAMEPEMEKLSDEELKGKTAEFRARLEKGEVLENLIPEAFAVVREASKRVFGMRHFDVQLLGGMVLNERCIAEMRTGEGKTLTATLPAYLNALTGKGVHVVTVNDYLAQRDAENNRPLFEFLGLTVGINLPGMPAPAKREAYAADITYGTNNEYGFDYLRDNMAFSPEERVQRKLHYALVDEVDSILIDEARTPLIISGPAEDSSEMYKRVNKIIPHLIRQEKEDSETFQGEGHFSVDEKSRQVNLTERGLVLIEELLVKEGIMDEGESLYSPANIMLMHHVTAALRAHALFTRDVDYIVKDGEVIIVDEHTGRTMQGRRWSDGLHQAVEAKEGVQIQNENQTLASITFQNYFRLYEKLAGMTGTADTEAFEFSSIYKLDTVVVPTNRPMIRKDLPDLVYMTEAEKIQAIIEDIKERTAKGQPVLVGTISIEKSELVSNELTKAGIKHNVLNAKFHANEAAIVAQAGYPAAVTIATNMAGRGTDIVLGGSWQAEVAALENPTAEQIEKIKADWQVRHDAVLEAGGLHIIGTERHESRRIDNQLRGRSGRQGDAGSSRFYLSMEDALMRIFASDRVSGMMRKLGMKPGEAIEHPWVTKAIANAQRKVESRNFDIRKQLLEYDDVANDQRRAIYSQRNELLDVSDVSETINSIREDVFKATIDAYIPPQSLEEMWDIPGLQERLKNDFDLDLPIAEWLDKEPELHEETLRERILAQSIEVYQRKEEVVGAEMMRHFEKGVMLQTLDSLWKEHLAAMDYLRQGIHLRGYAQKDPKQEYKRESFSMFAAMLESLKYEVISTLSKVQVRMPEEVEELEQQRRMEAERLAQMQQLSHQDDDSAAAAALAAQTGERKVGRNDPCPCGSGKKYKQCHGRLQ
Chain of Chromo domain-containing protein 1 (Saccharomyces cerevisiae (strain ATCC 204508 / S288c) (Baker's yeast)) (P32657 whole entry, the tested form may be a part): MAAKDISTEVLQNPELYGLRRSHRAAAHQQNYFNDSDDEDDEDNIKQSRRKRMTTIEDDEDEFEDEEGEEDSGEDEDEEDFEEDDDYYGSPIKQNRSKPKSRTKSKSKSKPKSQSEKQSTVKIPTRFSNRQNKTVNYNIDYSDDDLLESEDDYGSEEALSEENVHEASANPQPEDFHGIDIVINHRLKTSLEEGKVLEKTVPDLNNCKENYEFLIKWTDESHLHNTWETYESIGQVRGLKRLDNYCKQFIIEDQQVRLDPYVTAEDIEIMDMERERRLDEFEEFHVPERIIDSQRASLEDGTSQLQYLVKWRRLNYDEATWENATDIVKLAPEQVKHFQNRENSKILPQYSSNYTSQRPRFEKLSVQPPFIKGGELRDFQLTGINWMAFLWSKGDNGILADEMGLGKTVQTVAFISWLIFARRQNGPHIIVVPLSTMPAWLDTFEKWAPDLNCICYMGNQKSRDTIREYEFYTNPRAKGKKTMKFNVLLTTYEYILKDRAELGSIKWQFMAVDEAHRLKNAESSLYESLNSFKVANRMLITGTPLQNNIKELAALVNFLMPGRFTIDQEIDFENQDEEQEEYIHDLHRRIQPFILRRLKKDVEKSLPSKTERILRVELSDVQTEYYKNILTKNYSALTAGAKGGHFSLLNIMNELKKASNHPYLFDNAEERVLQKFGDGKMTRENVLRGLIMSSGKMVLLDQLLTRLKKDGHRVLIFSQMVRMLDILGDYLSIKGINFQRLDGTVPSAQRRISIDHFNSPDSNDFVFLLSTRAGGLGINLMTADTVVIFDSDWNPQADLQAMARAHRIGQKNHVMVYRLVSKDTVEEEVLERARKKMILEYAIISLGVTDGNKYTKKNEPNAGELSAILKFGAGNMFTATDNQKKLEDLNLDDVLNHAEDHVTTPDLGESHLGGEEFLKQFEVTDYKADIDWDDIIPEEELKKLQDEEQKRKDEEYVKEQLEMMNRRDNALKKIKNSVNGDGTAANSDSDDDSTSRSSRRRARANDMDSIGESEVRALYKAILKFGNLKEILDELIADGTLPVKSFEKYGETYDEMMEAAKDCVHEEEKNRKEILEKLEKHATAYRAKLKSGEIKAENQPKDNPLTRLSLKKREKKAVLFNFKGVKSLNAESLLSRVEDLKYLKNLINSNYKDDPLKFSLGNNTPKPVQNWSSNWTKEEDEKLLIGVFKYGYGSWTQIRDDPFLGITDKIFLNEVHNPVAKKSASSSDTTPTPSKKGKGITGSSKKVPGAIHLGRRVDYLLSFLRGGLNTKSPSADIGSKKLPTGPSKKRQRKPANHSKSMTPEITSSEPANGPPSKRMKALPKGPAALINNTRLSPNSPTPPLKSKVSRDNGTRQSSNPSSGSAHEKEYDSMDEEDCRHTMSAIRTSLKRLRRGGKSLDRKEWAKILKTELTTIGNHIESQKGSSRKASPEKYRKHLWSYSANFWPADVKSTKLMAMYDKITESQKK
Chain of Sialic acid-binding Ig-like lectin 9 (Homo sapiens) (Q9Y336 whole entry): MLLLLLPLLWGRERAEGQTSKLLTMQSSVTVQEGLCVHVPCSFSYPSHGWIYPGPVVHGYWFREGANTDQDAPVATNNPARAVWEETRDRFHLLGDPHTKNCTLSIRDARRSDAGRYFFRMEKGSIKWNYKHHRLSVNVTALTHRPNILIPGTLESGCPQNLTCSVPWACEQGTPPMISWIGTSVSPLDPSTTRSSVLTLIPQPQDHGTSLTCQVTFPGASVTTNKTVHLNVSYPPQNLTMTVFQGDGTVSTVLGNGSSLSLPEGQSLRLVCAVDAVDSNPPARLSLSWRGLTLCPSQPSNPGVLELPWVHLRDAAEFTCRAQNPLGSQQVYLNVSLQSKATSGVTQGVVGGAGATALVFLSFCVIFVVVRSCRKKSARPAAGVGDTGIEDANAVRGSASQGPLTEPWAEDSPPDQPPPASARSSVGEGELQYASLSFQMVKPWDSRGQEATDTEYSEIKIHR

In the case of `Cc1ccccc1Cc1cnc(NC(=O)C2CNC(=O)N2)s1` (stereo not given), the Percent Effect in assay [1] is -3.2%; in [2] it was 3.8%; in assay [3] it was -1.9%; in assay [4] it was 0.365%; in [5], 2.36%; in assay [6] it was -4.95%. The Percent Effect was 13.7% in [7]; 22.3% in assay [8]; 2.08% in [9]; 15.2% in [10]; -23.7% in assay [11].

As for `O=C(c1ccco1)N1CC[C@H]2[C@H]1CCN2CC1CCOCC1`, the Percent Effect in assay [1] was -5.53%; in assay [2], 0%; in [3], 11.2%; in [4], -3.38%; in assay [5], -3.74%; in assay [6] it was 1.17%. In addition, the Percent Effect was -2.56% in assay [7]; 6.93% in assay [8]; 6.38% in assay [9]; 3.85% in assay [10]; -1.01% in assay [11].

In the case of `c1ccc(-n2cc(CN3CCCC(Cn4cncn4)C3)nn2)cc1` (stereo not given), the Percent Effect in assay [1] is -2.56%; in assay [2], 3.8%; in assay [3], 7.41%; in assay [4], 3.66%; in [5] it was -3.79%; in assay [6], -0.215%. The Percent Effect in assay [7] was 15.4%; in assay [8] it was 12.2%; in assay [9] it was 7.29%; in assay [10] it was 12.7%; in assay [11], -25.5%.

Take `Cc1ccn(-c2ccc(C(=O)N3CCCC(n4ccnc4)C3)cc2)n1` (stereo not given): the Percent Effect is 1.74% in [1]; -2.53% in assay [2]; 4.22% in [3]; -1.83% in [4]; 1.6% in [5]; 2.66% in assay [6]. For the same compound, the Percent Effect was -2.21% in [7]; 1.73% in assay [8]; 4.43% in assay [9]; -3.8% in assay [10]; -1.63% in assay [11].

As to `CCS(=O)(=O)N1C[C@H]2C[C@H](C(=O)N(C)C)[C@@H](C1)O2`, the Percent Effect is -1.35% in assay [1]; 8% in [2]; 9.37% in assay [3]; 0.653% in [4]; -5.51% in assay [5]; 3.03% in assay [6]. In addition, the Percent Effect is 5.55% in [7]; 5.25% in [8]; 4.25% in assay [9]; 6.41% in [10]; -3.75% in assay [11].

Turning to `CN(Cc1nnc(C2CC2)n1C)C1CCN(CCc2cccs2)C1` (stereo not given), the Percent Effect is -0.668% in [1]; 5.48% in assay [2]; -3.64% in assay [3]; 3.02% in [4]; 8.33% in assay [5]; 0% in assay [6]. For the same compound, the Percent Effect in [7] was 15.5%; in [8] it was -8.16%; in [9], 2.08%; in assay [10] it was 6.17%; in [11] it was -3.22%.

With `Cc1cccc2c1OCCC2NCc1c(C)nn(C)c1N(C)C` (stereo not given), the Percent Effect was 1.41% in assay [1]; 18.4% in assay [2]; -5.71% in [3]; 0.779% in assay [4]; -3.95% in assay [5]; 7.28% in assay [6]. For the same compound, the Percent Effect in assay [7] was 16.9%; in assay [8], 24.8%; in assay [9], 1.47%; in assay [10], 7.32%; in [11], -18.2%.

For `CC(=O)Nc1nc(C2CCN(C(=O)c3cccnc3)CC2)cs1`, the Percent Effect was -6.73% in assay [1]; 21.3% in [2]; 0.538% in assay [3]; 3.28% in [4]; 2.36% in assay [5]; -2.56% in assay [6]. The Percent Effect in assay [7] was 12.1%; in [8], 5.76%; in assay [9] it was 5.32%; in assay [10], 19.2%; in assay [11] it was -2.51%.

On to `CN(Cc1ccc(N2CCCCC2)cc1)Cc1noc(C(C)(C)C)n1`, for which the Percent Effect was -2.34% in [1]; -13% in assay [2]; -0.29% in [3]; 2.11% in assay [4]; 0.492% in assay [5]; 0% in assay [6]. Besides, the Percent Effect in [7] was 13.8%; in assay [8], 9.08%; in [9], -2.15%; in assay [10], -6.17%; in [11], -1.32%.

Turning to `N#Cc1ccc(C(=O)N2CCC3(CC2)C(=O)Nc2ccccc23)cn1`, the Percent Effect in assay [1] was -4.93%; in assay [2] it was 8.11%; in assay [3], 0.0753%; in assay [4], 1.98%; in assay [5], -0.684%; in assay [6], 2.73%. For the same compound, the Percent Effect in assay [7] is 9.87%; in assay [8], 0.335%; in assay [9], 10.8%; in assay [10], 18.5%; in assay [11], -4.78%.

The values are drawn from ChEMBL document CHEMBL3988442, “University of Dundee, Small-Polar-MMV Screening Library” (2021).
